The values that follow come from PubChem BioAssay (NCATS).

Structures are written as SMILES. Results filed as inconclusive are left out. Calls of active or inactive are those of the source. Calls follow the shape of the dose curve; as a rule, active = well fitted inhibition curve with a large enough effect; inconclusive = small, poorly fitted or top-dose-only effect; inactive = flat fitted curve, though single readings scatter. *1 amine or outer side, *2 acyl side, *3 side chain or, on linkers, in order; H or OH if unused. Where a SMILES comes first, the peptide text is derived from it. Bridges are numbered along the chain shown (N, C = ends). [ ]: non-standard residue; d: D form. X6 = O=C(CCC[*:2])[*:1]
% is scaled to controls: 0 for no effect and ±100 for the full control effect; potency is read from the fitted curve at half-maximal effect.

The nature of the experiment: Primary qHTS for inhibitors of nuclear receptor binding SET domain protein 2 (NSD2) in an isogenic RCH-ACV NSD2 p.E1099K mutant (9B) (AID 1645876). Also: nearly all actives have a fitted effect of over 70% in size. As to conditions: RCH-ACV (leukaemia line) NSD2 E1099K (9B) viability, CellTiter-Glo, 72 h; series mostly up to 44.9 µM; activity change, negative = viability loss: at the top concentration. A general note: In qHTS, concentration-response curves come from the screen itself.
Take `C[C@@H]1C(=O)O[C@H]2CC34[C@H]5C[C@@H](C(C)(C)C)C36[C@@H](OC(=O)[C@@H]6O)O[C@@]4(C(=O)O5)[C@]21O` (stereo not given in full): the “activity change, negative = viability loss” value is -8.01% [at 17.3 µM] (inactive).

For `COc1c2c(c(C)c3c1C(=O)OC3)O[C@@]1(C)C[C@@H](O)[C@]34O[C@](OC)(CC[C@]3(C)[C@H]1C2)OC4(C)C`, the “activity change, negative = viability loss” value was -4.95% [at 17.3 µM] (inactive).

Take `CC1=CCC2C(C)(CO)CCCC2(C)C1CC12OC1C(O)C(CO)=CC2O` (stereo not given): the “activity change, negative = viability loss” value was -4.38% (inactive).

For the compound `CC(=O)N[C@H](Cc1ccc(O)cc1)C(=O)N[C@H](CCCN=C(N)N)C(=O)N[C@H](Cc1ccccc1)C(N)=O` (Ac-[dY]-[dR]-[dF]-NH2), the compound was classed as inactive.

For the compound `C[C@H]1[C@H](C)CC[C@]2(C(=O)O[C@@H]3O[C@H](CO)[C@@H](O)[C@H](O)[C@H]3O)CC[C@]3(C(=O)O)C(=CCC4[C@@]5(C)CC[C@H](O[C@@H]6O[C@H](CO)[C@@H](O)[C@H](O)[C@H]6O)C(C)(C)C5CC[C@]43C)[C@H]12` (stereo not given in full), the activity change, negative = viability loss is -7.26% [at 9.23 µM] (inactive).

Regarding `C=C1CC[C@H]2[C@@H](/C=C(\C)C(=O)[C@@]3(OC(C)=O)C[C@H](C)[C@H](OC(C)=O)[C@@H]3[C@H]1OC(C)=O)C2(C)C`, the “activity change, negative = viability loss” value was -16.4% [at 17.3 µM] (inactive).

Take `CC(C)C1=CC2=CCC3[C@](C)(CCC[C@@]3(C)C(=O)O)C2CC1O` (stereo not given in full): the “activity change, negative = viability loss” value is 1.05% (inactive).

With `C=CCc1ccc(O[C@@H]2O[C@H](CO[C@@H]3O[C@H](CO)[C@@H](O)[C@H](O)[C@H]3O)[C@@H](O)[C@H](O)[C@H]2O)c(O)c1`, the “activity change, negative = viability loss” value was -10.2% [at 17.3 µM] (inactive).

Take `C[C@H]1CC[C@@]2(OC1)O[C@H]1CC3C4CC=C5C[C@H](O)C[C@@H](O[C@@H]6O[C@@H](C)[C@H](O)[C@@H](O)[C@H]6O[C@@H]6O[C@@H](C)[C@H](O)[C@@H](O)[C@H]6O)[C@]5(C)C4CC[C@]3(C)[C@H]1[C@@H]2C` (stereo not given in full): the “activity change, negative = viability loss” value is -2.59% [at 17.3 µM] (inactive).

In the case of `CC1=C2C(=O)C=C(CO)[C@@H]2[C@H]2OC(=O)[C@H](C)[C@@H]2[C@@H](O)C1`, the “activity change, negative = viability loss” value is -5.36% (inactive).

Turning to `COC(=O)[C@@H]1C2CC3c4[nH]c5ccccc5c4CCN3CC2CC[C@@H]1O` (stereo not given in full), the compound was called inactive.

On to `CC[C@H](C)[C@@H]1NC(=O)[C@H](Cc2ccc(OC)cc2)NC(=O)CCCSC[C@@H](C(=O)N2CCC[C@H]2C(=O)N[C@@H](CC(C)C)C(=O)NCC(N)=O)NC(=O)[C@H](CC(N)=O)NC(=O)[C@H](CCC(N)=O)NC1=O` (Y(Me)IQNCPLG-NH2; linker N-5 via X6), for which the “activity change, negative = viability loss” value was 4% (inactive).

`C=CC(C)(O)CC/C=C(\C)C(=O)OCC1OC(OC2CCC3(C)C(CCC4(C)C3CC=C3C5CC(C)(C)C(O)CC5(C(=O)O)CCC34C)C2(C)C)C(O)C(OC2OC(CO)C(O)C(OC3OC(CO)C(O)C(OC4OC(COC5OC(CO)C(O)C(O)C5O)C(O)C(O)C4O)C3O)C2O)C1O` (stereo not given): the outcome was “inactive [at 9.23 µM]”.

On to `CC1(C)CC[C@]2(C(=O)O)CC[C@]3(C)C(=CCC4[C@@]5(C)CC[C@H](O[C@@H]6O[C@H](C(=O)O)[C@@H](O)[C@H](O)[C@H]6O)C(C)(CO)C5CC[C@]43C)C2C1` (stereo not given in full), for which the “activity change, negative = viability loss” value is -13.1% [at 17.3 µM] (inactive).

In the case of `C=C1CC2C3(C)C(OC(C)=O)CC(=O)OC(C)(C)C3C(O)C(OC(C)=O)C2(C)C2C(=O)OC(C)C(=O)C12C` (stereo not given), the “activity change, negative = viability loss” value was -15.7% [at 17.3 µM] (inactive).

Take `CCC[C@@H]1C[C@@H](C(=O)N[C@@H]([C@H]2O[C@H](SC)[C@H](O)[C@@H](O)[C@@H]2O)[C@@H](C)O)N(C)C1`: the call was inactive.

With `CC1=CC(=O)CC(C)(C)C1CCC(C)OC1OC(COC(=O)c2cc(O)c(O)c(O)c2)C(O)C(O)C1O` (stereo not given), the “outcome” value is “inactive [at 17.3 µM]”.

For the compound `COC1CC(OC2CCC3(C)C(=CCC4C3CCC3(C)C(C(C)O)CCC43O)C2)OC(C)C1OC1OC(C)C(OC2OC(COC3OC(COC4OC(CO)C(O)C(O)C4O)C(O)C(O)C3O)C(O)C(O)C2O)C(OC)C1O` (stereo not given), the outcome was “inactive [at 9.23 µM]”.

`CC(=O)O[C@@]1(C)C[C@@H](O)[C@]2(O)C=CO[C@@H](O[C@@H]3O[C@H](CO)[C@@H](O)[C@H](O)[C@H]3O)[C@@H]21`: the “activity change, negative = viability loss” value was -0.184% [at 17.3 µM] (inactive).

For the compound `COc1ccc(/C=C/C(=O)O[C@@H]2[C@@H](OC(C)=O)[C@@H](OC(C)=O)[C@H](O[C@H]3[C@@H]4C=CO[C@@H](O[C@@H]5O[C@H](CO)[C@@H](O)[C@H](O)[C@H]5O)[C@@H]4[C@@]4(CO)O[C@@H]34)O[C@H]2C)cc1O`, the “outcome” value was “inactive [at 17.3 µM]”.

With `C[C@@H]1CC[C@H]2C(C)(C)[C@H](O)[C@H](O)C[C@]2(C)[C@@]12Cc1c(O)cc3c(c1O2)CNC3=O`, the “activity change, negative = viability loss” value was -13.2% (inactive).

Turning to `COc1ccc2c(c1)O[C@H](O[C@@H]1O[C@H](CO)[C@@H](O)[C@H](O)[C@H]1O)C(=O)N2`, the result was inactive.

As to `C[C@H]1C[C@H]2[C@@H]3CCC4=CC(=O)C=C[C@]4(C)[C@@]3(F)[C@@H](O)C[C@]2(C)[C@@]1(O)C(=O)COP(=O)(O)O`, the “activity change, negative = viability loss” value was -20.3% (inactive).

In the case of `CC1(CCC(=O)O)C(=O)C=CC23CC4CC(OC4(C)C2O)C13` (stereo not given), the “activity change, negative = viability loss” value is -12.1% (inactive).

As for `CCC(NC(=O)CC(NC(=O)C(CO)NC(=O)C(CC)NC(=O)c1ccc[nH]1)c1ccccc1)C(=O)O` (stereo not given), the “outcome” value was “inactive [at 17.3 µM]”.

As to `CC(C)(O)C1CC=C(C(=O)OCC2OC(Oc3c(O)cc(C(=O)O)cc3O)C(O)C(O)C2O)CC1` (stereo not given), the “activity change, negative = viability loss” value is -5.25% [at 17.3 µM] (inactive).

As for `CC(=O)Oc1cc2c(s1)CCN([C@H](C(=O)C1CC1)c1ccccc1F)C2`, the compound was classed as inactive.

In the case of `COc1ccc2c3c1O[C@H]1C[C@@H](O)C=C[C@@]31CCN(C)C2`, the result was inactive.

Regarding `COc1cc(N2CCC(O)CC2)ccc1Nc1cc(Nc2ccccc2S(=O)(=O)C(C)C)c2cc[nH]c2n1`, the result was inactive.

As to `C[C@H]1[C@H](C)CC[C@]2(C(=O)O)CC[C@]3(C(=O)O)C(=CCC4[C@@]5(C)CC[C@H](O[C@@H]6O[C@H](C)[C@@H](O)[C@H](O)[C@H]6O)C(C)(C)C5CC[C@]43C)[C@H]12` (stereo not given in full), the “activity change, negative = viability loss” value is 4.24% [at 17.3 µM] (inactive).

Take `CC(C)(O)CNc1nc(Nc2ccnc(C(F)(F)F)c2)nc(-c2cccc(C(F)(F)F)n2)n1`: the Potency was 20.9 µM (active).

Regarding `C=CC1C(O[C@@H]2O[C@H](CO)[C@@H](O)[C@H](O)[C@H]2O)OC=C(C(=O)OC)C1Cc1nccc2c1[nH]c1ccccc12` (stereo not given in full), the “outcome” value was “inactive [at 17.3 µM]”.

Turning to `Nc1ccn([C@@H]2C(F)=C(CO)[C@@H](O)[C@H]2O)c(=O)n1`, the Potency was 0.372 µM (active).

Turning to `C[C@@H]1C(=O)O[C@H]2[C@H]1CC[C@@]1(C)C(=O)C=C[C@](C)(O)[C@H]21`, the “activity change, negative = viability loss” value is 0.861% (inactive).

Consider `COc1cc(C)c(C(=O)O[C@H]2[C@@H](O)[C@H](n3ccc(=O)[nH]c3=O)O[C@@H]2CO)c(OC)c1`, for which the “activity change, negative = viability loss” value is -12.7% [at 17.3 µM] (inactive).

`Cn1c(=O)c2nc(/C=C/c3cccc(Cl)c3)n(C)c2n(C)c1=O`: the “outcome” value is “inactive [at 91.9 µM]”.

Regarding `COC(=O)C1=COC(OC2OC(CO)C(O)C(O)C2O)C2C1CC(OC(=O)C(O)CC(=O)O)C2C` (stereo not given), the “activity change, negative = viability loss” value is -3.53% [at 17.3 µM] (inactive).

Turning to `CC(=O)O[C@H]1[C@H](Oc2ccccc2COC(=O)C2(O)C=CCCC2=O)O[C@H](CO)[C@@H](O)[C@@H]1O` (stereo not given in full), the Potency is 8.93 µM (active).

On to `N#CCc1ccc(O)cc1O[C@@H]1O[C@H](CO)[C@@H](O)[C@H](O)[C@H]1O`, for which the “activity change, negative = viability loss” value is -1.28% (inactive).

For `CCC(C)(O)C(O)C(=O)OCc1ccc(O[C@@H]2O[C@H](CO)[C@@H](O)[C@H](O)[C@H]2O)c(OC)c1` (stereo not given in full), the “activity change, negative = viability loss” value is -6.19% [at 17.3 µM] (inactive).
